# KAT2A inh – GCN5L2 (KAT2A) acetyltransferase inhibition; GCN5L2 HAT assay, ThioGlo1 CoA-SH fluorescence; Potency, µM (doses to about 58.9 µM), for inactives: at the highest dose activity change, negative = inhibition, hits mostly inhibitors; 390,000 compounds, 0.21% hits
#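 GCN5L2 (20 nM) in 50mM HEPES pH 7.5, 0.1mM EDTA, 0.01% Tween-20 preincubated 15 min with compounds at room temperature. Reaction started with H3(1-25) 75uM, acetyl-CoA 70uM, ThioGlo1 50uM; CoA-thiol fluorescence (Ex340/Em540) read at 0 and 20 min.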
# JMJD2E inh – inhibitors of human JMJD2E histone demethylase | B2RXH2 | JMJD2E catalytic domain, FDH-coupled NADH fluorescence (FDH is formaldehyde dehydrogenase) | Potency, µM (top dose mostly 57.1 µM), for the others: at the highest dose activity change, negative = inhibition, usual class: inhibitors | 230,000 compounds, 1.6% hits | AID 2147; active = well fitted inhibition curve with a large enough effect, not every such curve was filed as active; inconclusive = small, poorly fitted or top-dose-only effect, or another doubt; inactive = no such curve, though single readings can be large or run the other way;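 note: 0% = wells with enzyme and -100% = buffer wells without enzyme; nearly all actives have a fitted effect of over 50% in size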
# Target sequence (B2RXH2 1-337 limits assumed): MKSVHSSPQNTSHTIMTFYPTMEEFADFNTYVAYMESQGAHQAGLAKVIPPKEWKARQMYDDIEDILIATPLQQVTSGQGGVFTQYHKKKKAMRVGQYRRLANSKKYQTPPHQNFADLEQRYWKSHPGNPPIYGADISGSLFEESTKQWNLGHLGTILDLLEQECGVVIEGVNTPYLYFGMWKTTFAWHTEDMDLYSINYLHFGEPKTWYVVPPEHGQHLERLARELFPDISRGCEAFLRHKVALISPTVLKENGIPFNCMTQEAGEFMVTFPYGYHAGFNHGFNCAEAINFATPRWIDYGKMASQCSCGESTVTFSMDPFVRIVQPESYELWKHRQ
# BLM helicase inh – Bloom syndrome helicase (human) inhibition; P54132; 350,000 compounds, 0.2% hits; recombinant BLM DNA unwinding, fluorescence dequenching; Potency, µM (highest dose often 56.1 µM), without a hit: at the highest dose activity change, negative = inhibition, hits mostly inhibitors; AID 2528;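 note: plate controls were vehicle for no effect and no enzyme for full effect; nearly all actives have a fitted effect of over 35% in size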
# TDP1 inh – TDP1 (human) enzyme inhibition; Potency, µM (highest dose often 130 µM), without a hit: top-dose activity change, negative = inhibition, usual class: inhibitors; AID 485290; 350,000 compounds, 0.28% hits; recombinant TDP1, AlphaScreen DNA substrate cleavage; note: nearly all actives have a fitted effect of over 40% in size
#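 Recombinant E. coli-expressed Tdp1 (1 nM) preincubated with compound 15 min at RT, then 5'-biotin/3'-phosphotyrosine-FITC DNA substrate (15 nM) added for 5 min. AlphaScreen beads (10 ug/ml) added, 10 min RT; tyrosine-FITC cleavage read as signal loss.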
# APEX1 inh – inhibitors of human APE1 endonuclease; recombinant APE1, TAMRA/BHQ-2 abasic DNA cleavage fluorescence; Potency, µM (doses to about 65.8 µM), for the others: top-dose activity change, negative = inhibition, usual class: inhibitors; 350,000 compounds, 0.35% hits;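 note: plate controls were vehicle for no effect and reference inhibitor for full effect; nearly all actives have a fitted effect of over 55% in size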
# Target sequence (P27695 whole entry, looked up): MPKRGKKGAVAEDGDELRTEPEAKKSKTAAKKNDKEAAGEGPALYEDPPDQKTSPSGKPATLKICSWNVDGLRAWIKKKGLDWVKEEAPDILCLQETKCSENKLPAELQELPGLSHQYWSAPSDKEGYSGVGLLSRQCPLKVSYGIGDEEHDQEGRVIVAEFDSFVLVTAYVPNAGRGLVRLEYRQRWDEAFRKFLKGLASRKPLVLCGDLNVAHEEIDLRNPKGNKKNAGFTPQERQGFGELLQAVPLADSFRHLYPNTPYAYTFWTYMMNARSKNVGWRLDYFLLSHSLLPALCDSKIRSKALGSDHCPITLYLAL
#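 Measures dequenching upon AP-site incision of a 5'-TAMRA/3'-BHQ-2 THF-containing duplex, 50 nM; human APE1 0.75 nM after 15 min room-temperature exposure to compound; kinetic three-point read at one-minute spacing.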
# RECQ1 inh-1 – RECQ1 (human) helicase inhibition; RECQ1 DNA unwinding, red fluorescence kinetic read; AID 2549; Potency, µM (titrated, usually from 57.3 µM), for the others: top-dose activity, negative = inhibition, hits mostly inhibitors; 240,000 compounds, 0.54% hits;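 note: plate controls were vehicle for no effect and no enzyme for full effect; nearly all actives have a fitted effect of over 30% in size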
#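 50 nM RECQ1T1 preincubated 15 min with compound in Tris pH 8.0 buffer with MgCl2, DTT, Tween-20 and 2.5 ug/ml poly(dI-dC); started with 200 nM TAMRA/BHQ-2 forked duplex and 2 mM ATP. Unwinding read as fluorescence (525/598 nm), two reads 2 h apart.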
# RECQ1 conf – confirmation of human RECQ1 helicase inhibitors. shares compounds with RECQ1 inh-1. RECQ1 helicase DNA unwinding, fluorescence. Potency, µM (series often up to 229 µM), without a hit: at the highest dose activity change, negative = inhibition, hits mostly inhibitors. 610 compounds, 28% hits; note: nearly all actives have a fitted effect of over 45% in size
# ADP FP counter – ADP displacement flagged in RECQ1 inhibitor counter-screen; shares compounds with RECQ1 inh-1; ADP fluorescence polarization displacement counterscreen; Potency, µM (titrated, usually from 228 µM), for the others: at the top dose activity change, negative = inhibition, hits mostly inhibitors; 530 compounds, 27% hits; note: nearly all actives have a fitted effect of over 45% in size
# RECQ1 inh-2 – confirmation of human RECQ1 helicase inhibitors | shares compounds with RECQ1 inh-1 | recombinant RECQ1 DNA unwinding, red fluorescence | 1,100 compounds, 15% hits | Potency, µM (doses to about 119 µM), without a hit: top-dose activity, negative = inhibition, actives largely listed as inhibitors; note: nearly all actives have a fitted effect of over 50% in size
# The depositor's hits bear a star; i = inactive; ? = inconclusive; . = no result given; + = active, no number; [ ] = remark or other dose. This is one part of a sample in which hits are shown more often than they occur. Unless noted, calls come from the whole dose curve; as a rule, active = well fitted curve in the direction sought with a large enough effect; inconclusive = small, poorly fitted or top-dose-only effect, or another doubt; inactive = no such curve, though single readings can be large; an effect the other way counts as inactive or inconclusive. Unless noted, % is set by controls: 0 for no effect and ±100 for the full control effect; potency is the fitted concentration of half-maximal effect.
SMILES,KAT2A inh,JMJD2E inh,BLM helicase inh,TDP1 inh,APEX1 inh,RECQ1 inh-1,RECQ1 inh-2,others
COc1ccc(NS(=O)(=O)c2cccc(NC(=O)c3ccc(S(=O)(=O)N4CCCCCC4)cc3)c2)cc1,-5%,13%,-3%,4%,-4%,-14%,.,RECQ1 conf=-2%;ADP FP counter=4%
O=C(O)c1cc(-c2ccco2)nn1-c1cccc(Cl)c1,?,?,44%,?,?,25µM*,?,
Oc1ccc(/C=N/Nc2nccnc2Cl)c(O)c1,2%,?,-9%,-1%,-1%,-2%,.,
COc1ccc(Cl)cc1NC(=O)CN(C)CC(=O)Nc1ccc(C)cc1Br,-13%,9%,-8%,0%,-12%,35µM*,-19%,
Cc1ccc(-n2nc(-c3ccco3)cc2C(=O)O)c(C)c1,?,?,-16%,.,?,20µM*,?,
Cc1ccc(NS(=O)(=O)c2cc3c(cc2Cl)CCC(=O)N3)cc1Cl,.,.,.,1%,.,.,.,
O=[N+]([O-])c1ccc(-c2c(O)c3ccccc3c3nc4ccccc4nc23)cc1,-7%,3%,-13%,0%,9%,25µM*,.,RECQ1 conf=9%[114 µM];ADP FP counter=?
CCOc1ccc(Cl)cc1S(=O)(=O)N1CCC(C(=O)NCc2ccccn2)CC1,2%,.,2%,2%,6%,.,.,
Cn1c(SCCC#N)nnc1-c1ccc(F)cc1,8%,0%,1%,3%,-2%,i,.,
Cn1c(SCc2ccc(F)cc2)nc2ccc(C(=O)NCc3ccc(F)cc3)cc21,-13%,.,-9%,2%,.,.,.,
Nc1cc2c3c(cccc3c1)C(=O)N(CCN1CCCC1)C2=O,-21%,-13%,118%,5%,?,?,.,
COc1ccc(-c2nc(N3CCN(S(=O)(=O)c4ccc(F)cc4)CC3)c3ccccc3n2)cc1,.,.,.,-1%,.,.,.,
O=C1CC(Nc2ccc(N3CCOCC3)cc2)C(=O)N1c1cccc(C(F)(F)F)c1 (stereo unspecified),-4%,?,2%,8%,-4%,?,-8%,
CCCCC1=CC2=CC(=O)C(C)(OC(=O)CC)C(=O)C2=CN1Cc1ccccc1 (stereo unspecified),-4%,?,0%[12.4 µM],15%[12.3 µM],13%[12.4 µM],-8%[11.5 µM],.,
COc1ccc(S(=O)(=O)N2CN(Cc3ccco3)c3nc4ccccc4nc32)cc1,-21%,?,-13%,7%,2%,35µM*,?,
O=S(=O)(O)c1ccc2nc(-c3ccccc3)[nH]c2c1,-8%,.,3%,.,.,.,.,
CN1C(=O)C(=C2CCCCCC2)SC1=S,-11%,-3%,-2%,5%,-3%,-1%,.,
COc1ccc(-n2cccc2/C=C2\C(=N)N3N=C(c4ccco4)SC3=NC2=O)cc1,?,-25%,13µM*,.,10µM*,?,7.1µM*,
CCOC(=O)Cc1csc(SCC(=O)Nc2sc3c(c2C(N)=O)CCC3)n1,-25%,?,-21%,?,?,?,?,
COc1ccc(N=C2NC(=O)/C(=C/c3ccco3)S2)cc1,-1%,?,-19%,1%,0%,-9%,.,
COc1ccc(Nc2ccc(OC)cc2)cc1,-21%,?,-6%,8%,11%,5.6µM*,-25%,RECQ1 conf=?;ADP FP counter=20µM*
CCCCc1nc2c(c3c1C[C@H](C)OC3)CN(S(=O)(=O)c1c(C)noc1C)CC2,.,-23%[11.4 µM],1%[12.4 µM],8%[21 µM],-8%[12.4 µM],2%[11.5 µM],.,
O=C(C1=NN[C@@H]2C(=O)N(c3cccc(C(F)(F)F)c3)C(=O)[C@H]12)C(c1ccccc1)c1ccccc1,7%,9%,-12%,4%,-7%,28µM*,-20%,
O=[N+]([O-])c1ccc(-c2cnc(SCc3ccccc3Cl)[nH]2)cc1,?,-27%,-11%,6%,-7%,?,-25%,
O=S(=O)(c1ccc2c(c1)OCCO2)C1CCN(S(=O)(=O)c2c(F)cccc2F)CC1,.,.,.,0%,.,.,.,
SMILES,KAT2A inh,JMJD2E inh,BLM helicase inh,TDP1 inh,APEX1 inh,RECQ1 inh-1,RECQ1 inh-2,others
Cc1nc2ccccc2c(=O)[nH]1,-6%,-2%,-2%,1%,0%,-14%,.,
S=C(NCc1ccco1)Nc1ccc(Oc2ccc(Cl)cc2)cc1,-6%,-25%,-14%,0%,18%,?,-28%,
[O-]c1c[n+](-c2ccccc2)no1,-19%,-3%,-4%,.,0%,-5%,.,
CN(C)Cc1c(O)ccc2c3c(c(=O)oc12)CCCCC3,?,?,1%,4%,1%,-6%,.,
O=C1NC(=O)/C(=C/c2ccc3c(c2)OC(F)(F)O3)S1,-15%,.,.,.,.,.,.,
COc1ccccc1CNc1ccc(-c2nc(C)no2)cc1[N+](=O)[O-],-8%,.,-4%,0%,.,.,.,
O=C(O)c1ccc(N2C(=O)/C(=C/c3ccc(-c4ccc([N+](=O)[O-])cc4)o3)C=C2c2ccccc2)cc1,-18%,5%,-20%,1%,?,18µM*,.,RECQ1 conf=22µM*
O=C(COC(=O)c1cccc(S(=O)(=O)N2CCN(c3ccccc3)CC2)c1)NCc1ccco1,17%,-4%,18µM*,79µM*,?,35µM*,?,
O=C(O)c1cc(-c2cccs2)nn1-c1cccc(Cl)c1,-13%,-15%,4%,8%,-4%,3%,.,
CCN1CCc2c(sc(NC(=O)CSc3ccccc3)c2-c2nc3ccccc3s2)C1,-8%,.,-9%,0%,.,.,.,
Cc1ccc(C)c(-n2c(SCC(=O)NC(C(=O)O)C(C)C)nnc2-c2cccc(Cl)c2)c1 (stereo unspecified),3%,5%,-1%,8%,-2%,0%,.,RECQ1 conf=13%;ADP FP counter=10%
CN(C)/C=C/C(=O)c1ccc(Br)cc1,-12%,-1%,-4%,-5%,21%,?,-30%,
Cc1c(C2=CCN(S(=O)(=O)c3ccc(Br)cc3)CC2)c2ccccc2n1C,-5%,16µM*,-3%,3%,-4%,35µM*,45µM*,RECQ1 conf=50µM*

# Screening results as filed in PubChem.
